The structures appear in SMILES notation. Out of some 360,000 compounds screened, about 3,600 (1%) were called active. The list comes from a sample in which actives are over-represented; it also holds similar structures and randomly drawn compounds. A number with no mark means an inactive call.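 The calls were made as follows: active = compounds whose plate-normalised and pattern-corrected inhibition of the luciferase reporter signal at the single screening dose is 50% or more; inactive = the rest.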

This assay can be described thus: TROY pathway blockers in reporter cells – Q293 LMP1-TROYcd cells, NF-kB luciferase, uHTS, primary screen (AID 1347056). The following applies: 4 h, at 10 µM, stronger effect = higher value.
For the molecule `O=C(NCCS(=O)(=O)NCc1ccc(Cl)cc1)c1ccccc1`, the inhibition was 4.3%.
`Cc1ccc(C2=NN(C(=O)COc3ncnc4ccccc34)C(c3ccco3)C2)cc1` (centres undefined): the inhibition is 3.07%.
For `COC(=O)c1cc(OC)c(OC)cc1NC(=O)CSc1ccc(C)cc1`, the inhibition is 21.1%.
Take `COc1ccc([N+](=O)[O-])cc1NC(=O)c1ccc(N(Cc2ccccc2C)S(C)(=O)=O)cc1`: the inhibition was 13.5%.
On to `NS(=O)(=O)c1cccc(NC(=O)COC(=O)c2cc([N+](=O)[O-])ccc2N2CCCC2)c1`, for which the inhibition was -3.22%.
Turning to `CN1OC[C@@H]2CN(S(=O)(=O)c3cccc4ccccc34)[C@H](c3ccc(N4CCCCC4)cc3)C[C@@H]21`, the inhibition was 14.6%.
`CCC(=NC1CC(C)(C)NC(C)(C)C1)C1=C(O)CC(C)(C)CC1=O`: the inhibition was -0.72%.
`Cc1ccnc(NC(=O)C(C)N2C(=O)c3ccccc3C2=O)c1` (centres undefined): the inhibition was -1.82%.
On to `CC1CN(C2CCCCC2)c2nc3c(c(=O)n(C)c(=O)n3C)n2C1` (centres undefined), for which the inhibition is -2.69%.
As for `COc1cc(SC)ccc1C(=O)Nc1nc(C)cs1`, the inhibition was 85.8% (active).
As to `CC(=O)Nc1cccc(-c2cc(NC(C)=O)c3ncc(-c4ccccc4)n3c2)c1`, the inhibition was 80.3% (active).
In the case of `CCCCCCN1CCN(C2CN(Cc3cn(Cc4ccc(F)cc4)nn3)S(=O)(=O)C2)CC1` (centres undefined), the inhibition was 0.62%.
In the case of `CC(=O)N1CCN(S(=O)(=O)c2cccc(C(=O)NC3CCC(C)CC3)c2)CC1` (centres undefined), the inhibition is 5.64%.
For `CCCC(C)C(=O)NCc1ccncc1` (centres undefined), the inhibition was 8.22%.
For `CCN(CC)C(=O)C1CCC(C)(C(=O)O)C1(C)C` (centres undefined), the inhibition was 7.66%.
To `O=C(NCc1nnc(SCC(=O)N2CCC(Cc3ccccc3)CC2)o1)c1ccco1` belongs 3.48%.
In the case of `CCNC(=S)N(CCN(CC)CC)Cc1cc2cc3c(cc2[nH]c1=O)OCO3`, the inhibition was 7.05%.
To `CCN(CC)CCNC(=O)c1sc2ncn(CC(=O)Nc3ccc(C)c(Cl)c3)c(=O)c2c1C` belongs 6.8%; to `CN1CCN(CCCNC(=O)c2ccc(/C=C3\Oc4ccccc4N(Cc4ccc(Cl)cc4)C3=O)cc2)CC1`, 80.6% (active); to `CCC1=[N+]([O-])C(C)(/C(C)=N\O)N(O)C1(C)C` (centres undefined), -4.1%.
Take `CCCS(=O)(=O)N1CCC(C(=O)NCCc2ccc(OC)c(OC)c2)CC1`: the inhibition was 0.11%.
As for `CCOc1ccc(NC(=O)C2CC(=O)N=C(N)S2)cc1` (centres undefined), the inhibition is 15.3%.
As to `COc1ccc(-c2cc(C(=O)N(C)Cc3ccc(OC)c(OC)c3OC)c3ccccc3n2)cc1OC`, the inhibition was 19.6%.
Turning to `O=C(NNc1ccccc1Cl)C(O)(c1cccc(C(F)(F)F)c1)c1cccc(C(F)(F)F)c1`, the inhibition was 54.1% (active).
As to `O=C(O)C1C2C=CC(C2)C1C(=O)N1CCN(CCO)CC1` (centres undefined), the inhibition was -8.15%.
Take `CC1CCN(C(=O)c2ccc3c(=O)n4c(nc3c2)CCCCC4)CC1`: the inhibition was 5.45%.
For the molecule `CCCN(CCC)CCNC(=O)c1cc2c(C)nc3ccccc3c2o1`, the inhibition was -8.54%.
As for `COc1cc(/C(=C/c2ccccc2)c2ccccc2)c2c(c1)oc1ccccc12`, the inhibition is 0.46%.
Regarding `N#CC(C(N)=O)=C1CCC2(CC1)OCCCCO2`, the inhibition was -8.85%.
`N#CCSc1nc2c(c(=O)n1Cc1ccccc1)C1(CCCC1)Cc1ccccc1-2`: the inhibition is 3.7%.
Regarding `O=C(/C=C/c1ccc(Cl)cc1)N1CCN(c2ccccc2[N+](=O)[O-])CC1`, the inhibition is 9.62%.
Consider `COc1ccccc1N(C)S(=O)(=O)c1ccc(Cl)c(C(=O)Nc2ccncc2)c1`, for which the inhibition is -12.4%.
For the molecule `CCOC(=O)C(C)n1nc(-c2ccccc2)c2ccccc2c1=O` (centres undefined), the inhibition is 7.19%.
Take `CCCS(=O)(=O)NC(=O)C1(C)CCN(C(=O)c2sccc2C)C1` (centres undefined): the inhibition was -21%.
For `Cc1ccc(S(=O)(=O)N(CC(=O)Nc2cccc([N+](=O)[O-])c2)Cc2ccc(Cl)cc2)cc1`, the inhibition was 44.3%.
For `COc1ccc2nc(-c3ccccn3)ccc2c1`, the inhibition was 6.94%.
As to `Cc1nc2cc(NC(=O)CSc3nc4c(C)cccc4cc3C#N)ccc2s1`, the inhibition is 4.28%.
Take `Nc1nc(Br)c2ccccc2c1-c1ccc(F)cc1`: the inhibition was 14.8%.
As for `Cc1ccc(S(=O)(=O)N2CCC(C(=O)N[C@@H](C)C(=O)NCc3ccco3)CC2)cc1`, the figure is 13.7%.
In the case of `Clc1ccc(-c2cccc3nccn23)cc1`, the inhibition is -13.8%.
As for `O=c1oc2ccccc2cc1-c1cn(-c2ccccc2)c(=S)[nH]1`, the figure is 90.1% (active); as for `O=C(COc1ccc([N+](=O)[O-])cc1)Nc1cccc(C(=O)Nc2ccccc2C(=O)O)c1`, 13.9%; as for `Cc1csc(NC(=O)NC2(C(F)(F)F)Oc3ccccc3O2)n1`, -1.84%.
Consider `COc1ccc(OC)c(C(O)c2nc3ccccc3n2C)c1` (centres undefined), for which the inhibition is -7.8%.
Consider `O=C1c2ccccc2C2=Nc3ccccc3SC(c3ccccc3F)C12` (centres undefined), for which the inhibition is 63.5% (active).
To `CC(=O)c1ccc(NC(=O)C(C)OC(=O)c2ccc(NS(=O)(=O)c3ccc4[nH]c(=O)[nH]c4c3)cc2)cc1` (centres undefined) belongs -12.5%; to `CC(=O)c1cccc(-c2cnc3c(NC=O)cc(-c4cccc(C(=O)N(C)C)c4)cn23)c1`, -8.12%; to `CN(C)C(=O)c1cccc(-c2cnc3sc(NCc4ccc5c(c4)OCO5)nn23)c1`, 51.8% (active).
As to `COc1cccc(OCC(=O)NCCS(=O)(=O)N2CCN(c3ccccc3)CC2)c1`, the inhibition was 17.7%.
In the case of `S=C(NCc1ccco1)Nc1ccc2c(c1)OCCO2`, the inhibition was 8.28%.
To `COC(=O)c1scc(C)c1NC(=O)CSc1ccc(Cl)cc1` belongs -6.59%; to `OCCNc1nc(Nc2ccc(Cl)c(Cl)c2)nc2ccccc12`, 68.4% (active); to `CCOC(=O)[C@]12CCC=C1N(CCC1=CCCCC1)C(=O)[C@H](CC(=O)NCc1ccc(C)o1)C2`, -3.05%.
On to `Cc1ccc(S(=O)(=O)N2CCC3(CC2)OCCO3)c(C)c1`, for which the inhibition is 5.19%.
Regarding `Cc1ccccc1OCCC(=O)Nc1c(C)n(C)n(-c2ccccc2)c1=O`, the inhibition was 1.55%.
Take `CCc1ccccc1NC(=O)CN(c1ccc(OC)cc1OC)S(=O)(=O)c1ccccc1[N+](=O)[O-]`: the inhibition was 1.82%.
With `Cc1ccc(S(=O)(=O)N(C)CC(=O)OCC(=O)Nc2ccccc2)cc1`, the inhibition is -10.3%.
Take `COCCNc1nc(NCc2ccc(NC(C)=O)cc2)c2sccc2n1`: the inhibition is 8.19%.
Turning to `CC1CCCN(C(=O)CN2C(=O)c3ccccc3S2(=O)=O)C1` (centres undefined), the inhibition is 58.2% (active).
Consider `C#CCNC(=O)[C@H](Cc1ccc(C(=O)c2ccccc2)cc1)NC(=O)OC(C)(C)C`, for which the inhibition is 5.88%.
With `CCOC(=O)c1ccc(NC(=S)N2CCN(c3ccccn3)CC2)cc1`, the inhibition was -15.3%.
With `COc1ccc(/C(O)=C2/C(=O)C(=O)N(c3nc(C)c(C)s3)C2c2ccco2)cc1` (centres undefined), the inhibition is -21.4%.
Turning to `O=C(Nc1ccc2c(c1)OCCO2)C1CCCC1`, the inhibition is 81.7% (active).
`COc1ccccc1CN(C)c1nnnn1-c1ccccc1`: the inhibition is 7.2%.
Turning to `O=C(CC1CCCCC1)NCc1ccc(F)cc1`, the inhibition is -30.5%.
In the case of `O=c1c2ccccc2c(-c2ccc(F)cc2)nn1-c1ccc(C(F)(F)F)cc1`, the inhibition is -12.3%.
Consider `CN1c2ccc([N+](=O)[O-])cc2C(C)(C)C12C=Cc1cc(C(=O)O)ccc1O2` (centres undefined), for which the inhibition was 4.3%.
To `CCCn1c(C)cc(C(=O)COC(=O)c2c(C)nn(-c3ccccc3)c2C)c1C` belongs -3.58%; to `O=S1(=O)CC(NCc2ccccc2)C(Nc2ccc(Cl)cc2)C1` (centres undefined), 57% (active); to `COc1ccccc1-c1oc2ccccc2c1C#CCCCCO`, 2.78%.
Take `C[N+](C)(C)CCNC(=O)c1c[nH]c2ccccc12`: the inhibition was -5.29%.
To `CN(C)C(=S)Nc1ccc(Br)cc1Cl` belongs 2.66%.
`O=C(Nc1ccc2c(c1)OCCO2)c1ccc(Cl)c(S(=O)(=O)N2CCCCC2)c1`: the inhibition is 54.4% (active).
For `Cn1cc(CNC(=O)c2ccc(OC3CCN(Cc4ccccn4)CC3)cc2)cn1`, the inhibition was -10.1%.
Consider `CCCCCCc1cc2cc(-c3nnc(-c4ccccc4)o3)c(=O)oc2cc1O`, for which the inhibition was 61.6% (active).
As for `O=C(NC1CC1)c1cccc(Br)c1`, the figure is 79.2% (active).
Consider `O=c1c2c(nc3cc(-c4cccc(Cl)c4)[nH]n13)CCCC2`, for which the inhibition is 59.5% (active).
As for `Cc1cccc(-c2nc3ccc(C(=O)NCCN4CCN(C)CC4)cc3nc2-c2cccc(C)c2)c1`, the figure is -28%; as for `Cc1ccc(OCCCC(=O)Nc2ccc3c(c2)OCCO3)cc1`, 17.8%; as for `COc1ccc(N2CC(C)Cn3c2nc2c3c(=O)n(Cc3ccccc3F)c(=O)n2C)c(OC)c1` (centres undefined), 24.4%.
In the case of `CC(NCC(=O)Nc1cc(Cl)cc(Cl)c1)c1ccccc1` (centres undefined), the inhibition is 17.5%.
As for `O=C1/C(=C\c2ccc([N+](=O)[O-])cc2)CS(=O)(=O)C/C1=C/c1ccc([N+](=O)[O-])cc1`, the figure is 75% (active); as for `Cc1cccc(-n2c(=O)c3c(C)c(C)sc3n(CC(N)=O)c2=O)c1`, 2.94%; as for `CC(=O)Nc1c2c(nn1-c1cccc(C)c1)CSC2`, -5.25%.
As for `CC1(C)Cc2c(sc(NC(=O)C(=O)NCC3CCCO3)c2C(=O)O)CO1` (centres undefined), the figure is -13.6%; as for `CCSc1nsc(NC(=O)Nc2cccc(C(C)=O)c2)n1`, 67.1% (active).
`O=C(OCc1ccccc1F)c1ccc2c(c1)OCCO2`: the inhibition is -79.6%.
For `Cc1onc(-c2ccc(Cl)cc2)c1-c1ccnn1S(=O)(=O)c1ccc(Cl)cc1`, the inhibition was -10.7%.
Turning to `COc1ccccc1C(=O)c1ccccc1C(=O)c1ccccc1`, the inhibition is 9.22%.
With `O=C(Nc1cccnc1)c1ccc(Cl)cc1[N+](=O)[O-]`, the inhibition was -20.1%.
As to `Clc1cccc(N=C2NN=C(c3ccc4c(c3)OCCO4)CS2)c1`, the inhibition was 66.2% (active).
With `O=C(c1cc(COc2c(F)cccc2F)on1)N1CCSCC1`, the inhibition was -17%.
As for `COc1ccc(/C=C/c2noc(-c3ccccc3OC(C)=O)n2)cc1`, the inhibition is 48.6%.
As to `O=C1CSC(=S)N1c1ccc(Cl)c(Cl)c1`, the inhibition is 33.2%.

Broadly, the inhibition is the change of the read-out against control, counted positive when it falls.

For the origin of these results see PubChem BioAssay AID1347056 (Sanford-Burnham Center for Chemical Genomics, 2019).
